# Compound activity deposited in PubChem BioAssay by SRMLSC.
# A340 absorber – compound light absorbance at 340 nm, profiling panel, artefact control, biochemical, MLSMR library, data from PS, PMK, MK assays | compound absorbance at 340 nm, fold over control | fold change at 10 µM | 65,000 tested, under 10 active | AID 708, 2007;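 active means at 10 µM dose, initial 340 nm absorbance at least 2 fold that of control wells; inactive means change under 2 fold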;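 further: initial absorbance extrapolated from kinetic A340 decline of NADH oxidation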
# PMK inhibit – S. pneumoniae PMK inhibitors, primary screen, biochemical, mevalonate pathway, pilot trial included; phosphomevalonate kinase (Streptococcus pneumoniae D39); purified PMK, PK/LDH-coupled NADH absorbance 340 nm; inhibition, % at 10 µM; 65,000 tested, 0.49% active; AID 539, 2006;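 active means top-ranked compounds by inhibition in the single 10 µM screen, taking a fixed number of the strongest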;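 further: 0% = full reaction with DMSO carrier and 100% = background rate without enzyme reaction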
# MK inhibit – S. pneumoniae MK inhibitors, primary screen, biochemical, PK/LDH-coupled NADH absorbance; purified MK, PK/LDH-coupled NADH absorbance 340 nm; inhibition, % at 10 µM; mevalonate kinase [Streptococcus pneumoniae D39]; 65,000 tested, 0.48% active;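 active means ranked among the strongest by inhibition in the single 10 µM screen, a fixed top-ranked set picked for dose follow-up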
# NADH enzymes – inhibitors of PK/LDH coupling enzymes, profiling panel, artefact control, biochemical, MLSMR library; AID 774, 2007; 65,000 tested, 0.02% active; coupled PK/LDH NADH assays, four targets; IC50, µM (doses to about 10 µM), without a hit: at the top dose inhibition;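 active means single-dose screening hits from any of four coupled enzyme assays that gave an IC50 when retested across doses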;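 further: the DPM-DC format reads NADH fluorescence rather than 340 nm absorbance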
# Fluor 339 460 – intrinsic fluorescence of library compounds, ex339/em460 – biochemical, MLSMR library, data from DPM-DC assay, artefact control, profiling panel | 65,000 tested, 5.5% active | compound autofluorescence, ex339/em460 nm, NADH buffer; stronger effect = higher value; 1 = no-compound wells, NADH background | AID 709, 2007 | fluorescence fold increase at 10 µM;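 active means at 10 µM, mean starting fluorescence two-fold or more over control wells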;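 further: signal is the first read of a kinetic run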
# Spn DPM-DC inh – S. pneumoniae DPM-DC inhibitors, primary screen, biochemical, PK/LDH-coupled NADH fluorescence | purified DPM-DC | calls only at 10 µM | 65,000 tested, 0.49% active | AID 556, 2006;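 active means the 320 compounds with the highest percent inhibition in the single-dose primary screen, excluding strongly autofluorescent ones, cut at about 32% in these data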;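 further: kinetic rate of NADH fluorescence loss reporting ADP formed by the decarboxylase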
# An asterisk follows results filed as active; i = inactive; nt = no result given. The list is not random: actives were taken first. Their share in the collection is about 6.8%.
SMILES,A340 absorber,PMK inhibit,MK inhibit,NADH enzymes,Fluor 339 460,Spn DPM-DC inh
CC1=C(C(=O)OCCOc2ccccc2)C(c2ccc(C)o2)C2=C(CC(C)(C)CC2=O)N1 (configuration not stated),1.1,3,6,6%,1.2,i
COC(=O)c1ccc2c(=O)n(CCCCCC(=O)NCc3ccccn3)c(=O)[nH]c2c1,1,15,2,11%,2.5*,i
CCCCC(=O)Nc1cc(N(C)C)nc2ccccc12,1,12,15,14%,3.8*,nt
O=c1[nH]c(NCCO)nc2c1C1(CCCCC1)Cc1ccccc1-2,1,10,11,11%,3.9*,nt
CCCn1c(CCC(=O)O)ccc1-c1cccs1,1,3,9,6%,0.33,nt
O=C(CSc1nc2ccccc2nc1SCC(=O)N1CCOCC1)N1CCOCC1,1.1,0,0,1%,1,i
CC(C)Sc1nc(NCc2ccco2)c2c3c(sc2n1)COC(C)(C)C3,1.1,0,5,3%,2*,nt
CCN1C(=O)c2cccc3c(S(=O)(=O)NCc4ccco4)ccc1c23,1.1,3,8,7%,2.3*,i
Cc1ccc(-c2c(C#N)c(N)nc3c2CCCCC3)o1,1.1,5,5,8%,2*,i
COc1ccc(Cn2c3nc4ccccc4nc3c3c(=O)n(Cc4ccco4)c(C)nc32)cc1,1.1,0,3,5%,1.6,i
Cc1cccc(-n2c(CCCN3C(=O)c4ccccc4C3=O)nc3ccccc3c2=O)n1,1,11,7,6%,1.1,i
CCOC(=O)c1ccc(NC(=O)CSc2nnnn2CCCO)cc1,1,2,3,2%,1.1,i
CC(Oc1ccc(Cl)cc1Cl)C(=O)Nc1ccc2oc(-c3ccncc3)nc2c1 (configuration not stated),1,5,12,9%,3.8*,nt
CC1=C(C(=O)N2CCOCC2)C(c2ccccc2F)C2=C(CC(C)(C)CC2=O)N1 (configuration not stated),1.1,7,1,4%,4.8*,nt
c1ccc2c(c1)Cc1cc(CN3CCOCC3)ccc1-2,0.99,12,9,3%,1,i
CC(=O)OC(C(=O)NC1CCCCC1)c1ccc(C#N)cc1 (configuration not stated),0.97,14,10,8%,1.1,i
O=C(O)c1cc(NCc2c(F)cccc2Cl)ccc1N1CCOCC1,1,4,5,6%,1.9,i
CCCc1cc(=O)oc2c(CN3CCCC3)c(O)c(Cl)cc12,1.1,6,0,3%,2.4*,nt
O=C(O)COc1ccc2c(c1)CCCC2,1.1,0,0,2%,1.1,i
CCn1c(=O)c2cc(S(=O)(=O)NC3CCCCC3)ccc2n(CC)c1=O,1.1,0,2,3%,1.1,i
COc1ccc(OC)c(NC(=O)c2nnn(Cc3ccccc3C)c2N)c1,1,2,0,1%,1.1,i
COC(=O)c1c(NC(=O)c2ccco2)sc(C(=O)Nc2ccc(F)cc2)c1C,1.1,0,7,4%,3.9*,nt
CCc1cc2c(=O)c(Oc3ccccc3)c(C)oc2cc1O,1.1,0,4,2%,2.2*,nt
N#Cc1nc(-c2ccc(OCc3ccccc3)cc2)oc1N1CCC(C(N)=O)CC1,1.1,11,7,9%,4*,nt
O=C(NCCN1CCOCC1)c1ccc(-c2ccccc2)cc1,1.1,0,16,5%,1.1,i
COC(=O)c1[nH]c2ccc(Cl)cc2c1NC(=O)CN1CCc2cc(OC)c(OC)cc2C1,1,6,8,6%,1.5,i
Cc1cc(C)c(C#N)c(SCC(=O)N2CCCCC2)n1,1.1,0,0,1%,1.1,i
Cc1nc(N2CCc3ccccc32)[nH]c(=O)c1CCC(C)C,1,8,6,3%,1.1,i
Cc1ccc2nc(NCCO)nc(-c3ccccc3)c2c1,1,18,15,17%,5*,nt
Cn1c(=O)n(C)c2cc(NC(=O)CSc3nnc(-c4ccccc4O)n3-c3ccccc3)ccc21,1,7,6,4%,1.1,i
